# Results as given in publication PMC10668032, “Altered binding affinity of SIX1-Q177R correlates with enhanced WNT5A and WNT pathway effector expression in Wilms tumor”.
# In all, about 33,000 sequences were measured (“e-score”: median about -0.05, highest 2% from about 0.38 on). This excerpt belongs to a sample that is enriched for the highest values.
# Molecular target: T1, SIX1-Q177R homeodomain (human, UniProt Q15475 108-198, Q177R)
# T1 sequence: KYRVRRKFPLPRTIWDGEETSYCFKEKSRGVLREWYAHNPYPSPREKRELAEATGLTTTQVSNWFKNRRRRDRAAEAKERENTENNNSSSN
# Assay: universal protein binding microarray; Universal all-10-mer PBM (8x60K, AMADID 030236), 300 nM GST-tagged protein, Alexa Fluor 488 anti-GST; buffer, salt, pH and temperature not stated (as in Berger); high values mean tight binding
# Conditions: protein: ivt; tags: N-terminal GST; dsDNA, one strand shown
# How it was run: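 Homeodomains carrying a GST tag were produced by in vitro transcription/translation, then quantified by anti-GST western blot against a recombinant GST standard curve. Duplicate applications at 300 nM final concentration were made to universal 'all 10-mer' protein binding microarrays in 8×60K format. The Universal PBM Analysis Suite was used to express binding as 8-mer E-scores.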
row,Sequence,binding signal [E-score]
1,CTGTACCC,0.183 ± 0.0197
2,CAGTGCAC,0.183 ± 0.0019
3,GTGTAGAA,0.427 ± 0.0121
4,CACTCCCG,0.1824 ± 0.000608
5,CACGACCG,0.225 ± 0.0274
6,GGGGCGTA,0.159 ± 0.0113
7,GACCCGAC,0.193 ± 0.052
8,AACGGGTG,0.314 ± 0.00327
9,AGGGGGTA,0.358 ± 0.00366
10,CACGAGCA,0.242 ± 0.0191
11,CCCCGTGC,0.244 ± 0.0265
12,TACCCCCA,0.304 ± 0.00484
13,TGTAAACA,0.262 ± 0.00791
14,AGGGTCGG,0.172 ± 0.00622
15,ACGCCCCT,0.205 ± 0.0263
16,CATGCACC,0.165 ± 0.0266
17,ACTATACA,0.238 ± 0.0193
18,AACCCCGG,0.2652 ± 0.00233
19,CGATCCCC,0.303 ± 0.0313
20,GCACACGA,0.214 ± 0.0114
21,CACTTGCC,0.227 ± 0.036
22,AGGTACTC,0.166 ± 0.0232
23,AAGCGACA,0.229 ± 0.0424
24,ACGTGTAA,0.413 ± 0.0225
25,AACTGTGT,0.159 ± 0.066

row,Sequence,binding signal [E-score]
1,CACCCATG,0.34 ± 0.0139
2,CCACCCCC,0.209 ± 0.0542
3,AAACACCG,0.4654 ± 0.00275
4,AAACCCCG,0.231 ± 0.0422
5,TACTGATA,0.192 ± 0.0304
6,AGTTTATC,0.208 ± 0.0174
7,AGTGTTTC,0.299 ± 0.0238
8,AGCACCCG,0.262 ± 0.00343
9,CGCATACA,0.185 ± 0.00496
10,CACCGAGG,0.2466 ± 0.00166
11,CACGACTA,0.22 ± 0.0605
12,GGTGCGTA,0.161 ± 0.0186
13,CTGGTGTA,0.4837 ± 0.00053
14,CAGTGTCA,0.4579 ± 0.00161
15,ACCCGGGA,0.192 ± 0.0367
16,AGTGTTCC,0.334 ± 0.0173
17,CACCACCG,0.3551 ± 0.000962
18,ACACAGCG,0.1958 ± 0.00148
19,TACTAACA,0.185 ± 0.0552
20,AACAAGGG,0.177 ± 0.0185
21,ACTACACA,0.265 ± 0.0483
22,CACCAGAC,0.338 ± 0.00569
23,AGGTGGTG,0.287 ± 0.0143
24,AAACACTA,0.298 ± 0.0405
25,ATACTCCC,0.162 ± 0.0435

row,Sequence,binding signal [E-score]
1,CACCGAGA,0.276 ± 0.0313
2,CTCGTGTC,0.409 ± 0.0114
3,ACACGTGT,0.4552 ± 0.00158
4,GGTGTCCA,0.48 ± 0.00796
5,CACCGTGC,0.3272 ± 0.00251
6,GCAGTGTA,0.415 ± 0.0107
7,GTGTCCCA,0.442 ± 0.019
8,AAAGTGTC,0.36 ± 0.0233
9,GTATCTCA,0.158 ± 0.00253
10,CACCATTA,0.266 ± 0.00672
11,GAGACAAC,0.1522 ± 0.00125
12,GACTCCTC,0.166 ± 0.0214
13,AAAGTGTA,0.36 ± 0.0454
14,ATTCGGGG,0.1763 ± 0.00138
15,TAGTAGCA,0.159 ± 0.00204
16,TCGGCACA,0.217 ± 0.0118
17,CACTCCTC,0.201 ± 0.00344
18,CACCCCGA,0.346 ± 0.0278
19,GGGTACCC,0.234 ± 0.00584
20,GGGTGTAC,0.4828 ± 0.00134
21,ACACGAAG,0.346 ± 0.00991
22,CACCAGCC,0.239 ± 0.0131
23,ACACGACT,0.411 ± 0.00971
24,ACACAACA,0.268 ± 0.0457
25,CGACTCCA,0.275 ± 0.014

row,Sequence,binding signal [E-score]
1,CTATTTAC,0.1742 ± 0.000191
2,ACTCCCTC,0.156 ± 0.0128
3,CACCCCGC,0.337 ± 0.0136
4,ACACGTCA,0.323 ± 0.0149
5,CAAACTAG,0.152 ± 0.0273
6,AGTGTACG,0.407 ± 0.00139
7,ACACTATA,0.322 ± 0.0287
8,ACTATACG,0.178 ± 0.015
9,GGCTACAC,0.4245 ± 0.0031
10,CACCCAAG,0.366 ± 0.00569
11,ACGCACCG,0.177 ± 0.0273
12,CCCCTGAC,0.271 ± 0.0456
13,CACCCGTG,0.3705 ± 0.00306
14,AGGGGTAA,0.224 ± 0.0133
15,GTGTAAAA,0.401 ± 0.049
16,CACTGGAA,0.152 ± 0.024
17,GGAACACC,0.4735 ± 0.00301
18,CACCGATG,0.32 ± 0.0273
19,CGTAACCC,0.225 ± 0.019
20,GCACCATA,0.174 ± 0.00986
21,ACACGAGT,0.4013 ± 0.00247
22,ATTGTGTC,0.219 ± 0.0744
23,CTCTACAC,0.391 ± 0.0122
24,ATTATACA,0.165 ± 0.0294
25,CTGCACAC,0.247 ± 0.0168

row,Sequence,binding signal [E-score]
1,ACCTACCC,0.252 ± 0.0152
2,CGGCACCG,0.239 ± 0.0344
3,ACACTTTG,0.31 ± 0.0292
4,CAAGTACA,0.207 ± 0.0357
5,AGCGTGTG,0.281 ± 0.00182
6,GCCTACAC,0.442 ± 0.0046
7,ATAGTATA,0.175 ± 0.0632
8,CCGCACAC,0.303 ± 0.0285
9,CCCGCGTC,0.193 ± 0.0507
10,CCCCAAGA,0.156 ± 0.0279
11,CGCGCACC,0.193 ± 0.014
12,GCGTATAC,0.158 ± 0.00385
13,AGTGTCGC,0.4145 ± 0.00339
14,GGGATCAA,0.189 ± 0.0285
15,GAGGGTGC,0.237 ± 0.0114
16,CACGGCTG,0.201 ± 0.0155
17,CACACGCG,0.296 ± 0.0321
18,CACCTTGG,0.344 ± 0.0104
19,ACACACCC,0.39 ± 0.0201
20,GCTGTGGA,0.17 ± 0.0188
21,AACCCGGG,0.244 ± 0.0275
22,GATGATAC,0.242 ± 0.0302
23,ACACCTGA,0.4477 ± 0.00107
24,CCCCGCGG,0.193 ± 0.0298
25,ACACTGGC,0.379 ± 0.00546

row,Sequence,binding signal [E-score]
1,ACCTCGGA,0.175 ± 0.0387
2,CCCGTGTC,0.458 ± 0.00911
3,CCCCGGAG,0.261 ± 0.00517
4,ACGTAGTG,0.23 ± 0.0205
5,GGTGCAAC,0.272 ± 0.00472
6,ATCTGACA,0.275 ± 0.0351
7,ATGCACAC,0.289 ± 0.00704
8,CACAGGAG,0.168 ± 0.00689
9,ATTGATCC,0.187 ± 0.0355
10,ATGTAACA,0.2716 ± 0.000905
11,CACTTAGG,0.229 ± 0.00363
12,GAGTGTGC,0.184 ± 0.00494
13,CGTACCCC,0.24 ± 0.0402
14,AACTACAC,0.445 ± 0.0094
15,GTGTCAAA,0.4527 ± 0.00139
16,TACACCGA,0.4853 ± 0.00441
17,CGGACGAC,0.152 ± 0.037
18,CACTCGGG,0.225 ± 0.016
19,GTAAACAC,0.375 ± 0.00722
20,CAGTACAC,0.433 ± 0.00665
21,GTACTCGA,0.19 ± 0.0242
22,ACTCGGGC,0.161 ± 0.036
23,CACAGCTA,0.177 ± 0.0139
24,CTGAACCC,0.187 ± 0.0441
25,GGACACAA,0.18 ± 0.117

row,Sequence,binding signal [E-score]
1,ATACCCCA,0.254 ± 0.016
2,CTAACACC,0.478 ± 0.00653
3,ACACTCGC,0.385 ± 0.0258
4,CACCCATA,0.301 ± 0.0276
5,GGAGTACA,0.246 ± 0.013
6,ACAGTGTC,0.387 ± 0.00426
7,ACCTGCCT,0.198 ± 0.0238
8,TGGACACA,0.252 ± 0.0644
9,CACCCAAC,0.301 ± 0.0371
10,CACTTGAA,0.202 ± 0.00417
11,GCGTAACA,0.199 ± 0.0107
12,GTAACATA,0.196 ± 0.0373
13,ACCCTTCA,0.166 ± 0.0264
14,ATAGGTAC,0.166 ± 0.021
15,GTACACAA,0.308 ± 0.0492
16,ACACTTGG,0.329 ± 0.018
17,AGTACAAG,0.205 ± 0.0236
18,CCCCGACG,0.162 ± 0.0371
19,CGTACTCC,0.221 ± 0.003
20,AGACACTC,0.3634 ± 0.00141
21,ACACGGAT,0.392 ± 0.0346
22,GAAGCACC,0.238 ± 0.00424
